Bioassay records (PubChem BioAssay)
Cruzain noTriton: qHTS Assay for Promiscuous and Specific Inhibitors of Cruzain (without detergent). Potency, µM, for inactives: max response, negative = inhibition, actives largely listed as inhibitors. AID 1476, 2009. purified cruzain, Z-FR-AMC fluorescence, no detergent. 200,000 tested, 2.3% active;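 further: plate controls were enzyme without inhibitor for no effect and buffer without enzyme for full effect; nearly all actives have a fitted effect of over 40% in size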
Target sequence (P25779 123-467 limits assumed): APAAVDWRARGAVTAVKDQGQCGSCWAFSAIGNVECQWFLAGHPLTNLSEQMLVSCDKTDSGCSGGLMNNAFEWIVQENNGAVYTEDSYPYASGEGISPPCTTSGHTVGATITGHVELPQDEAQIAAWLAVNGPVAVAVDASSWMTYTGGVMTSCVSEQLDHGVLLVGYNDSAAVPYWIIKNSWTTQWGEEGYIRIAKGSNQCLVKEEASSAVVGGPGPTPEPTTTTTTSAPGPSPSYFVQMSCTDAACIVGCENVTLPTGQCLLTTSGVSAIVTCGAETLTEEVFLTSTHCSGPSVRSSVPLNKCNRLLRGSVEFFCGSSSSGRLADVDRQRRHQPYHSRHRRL
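Purified cruzain at 1.5 nM, pre-incubated 15 min with compound at room temperature in 100 mM sodium acetate pH 5.5, 5 mM DTT, 0.00005% Triton X-100. Reaction started with 2 uM Z-FR-AMC; AMC fluorescence increase over 60 s gives rate.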
Cruzain inh Det: qHTS Assay for Promiscuous and Specific Inhibitors of Cruzain (with detergent); Cruzipain (Trypanosoma cruzi), P25779; purified cruzain, Z-FR-AMC fluorescence, 0.01% Triton; Potency, µM, for the others: max response, negative = inhibition, most hits filed as inhibitors; 200,000 tested, 0.43% active; AID 1478, 2009;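 further: plate controls were neutral wells for no effect and buffer without enzyme for full effect; nearly all actives have a fitted effect of over 40% in size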
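Cysteine protease activity tested under reducing, mildly acidic conditions (100 mM sodium acetate pH 5.5, 5 mM DTT) plus 0.01% Triton X-100. Cruzain 1.5 nM; substrate Z-FR-AMC 2 uM; 15 min compound preincubation at room temperature.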
Active calls of the source: *; ? = inconclusive. Only some compounds are listed: those with a hit (about 2.5% of all), similar ones and a draw of the others. The call rests on the fitted dose curve; in most records, active means well fitted curve in the direction sought with a large enough effect; inconclusive means small, poorly fitted or top-dose-only effect, or another doubt; inactive means no such curve, though single readings can be large; an effect the other way counts as inactive or inconclusive. Potency means the concentration at half of the fitted maximal effect.

SMILES | Cruzain noTriton | Cruzain inh Det
CCN(C(=O)Cn1c(C(=O)OC)cc2oc3ccccc3c21)c1cccc(C)c1 | -2% | -18%
CCc1ccc(CNC(=O)C2CCN(c3nc4ccccc4nc3C(F)(F)F)CC2)cc1 | -15% | 4%
COc1ccccc1C(=O)Nc1ccccc1SCc1cc(=O)c2ccccc2[nH]1 | -12% | 3%
c1ccc(CN2CN=C(Nc3nc4ccccc4s3)NC2)cc1 | -8% | ?
COc1cccc(CNS(=O)(=O)c2cnc(N)nc2)c1 | -6% | 1%
O=C1CCNc2ccc(-c3ccccc3)cc21 | 20µM* | -5%
O=C(C1=C[C@@H]2[C@H]3C(=O)N(c4ccc(Cl)cc4)C(=O)[C@H]3[C@@H](C(=O)c3ccc(Cl)cc3)N2C=C1)c1ccccc1 | 7.9µM* | -6%
O[C@@H](c1cc(C(F)(F)F)nc2c(Cl)cc(Cl)cc12)C1CCCCN1 (some centres undefined) | -6% | -3%
COc1ccc(NS(=O)(=O)c2ccc(OC)c(N(C)S(=O)(=O)c3ccc(Cl)cc3)c2)cc1 | -21% | -1%
Cc1ccc2nc(-c3ccc(NC(=O)COC(=O)c4cncc(Br)c4)cc3)sc2c1 | 6.3µM* | -2%
O=C(COC(=O)c1sc2ccccc2c1Cl)Nc1ncc(Cl)cc1Cl | ? | -5%
CCCCN(C)CCCNC(=O)c1cc(-c2ccc(Br)s2)nc2ccccc12 | -7% | -1%
COCCN1C(=O)C(CC(=O)Nc2ccc(C(=O)O)cc2)SC1=Nc1ccccc1 (centres undefined) | 0% | 0%
COc1ccc(-n2c(C)c([N+](=O)[O-])c3ccc(O)c(CN(C)C)c32)cc1 | 25µM* | -21%
COc1ccccc1-c1cc(-c2ccc(C)cc2)nc(SCc2nnc(-c3ccccc3)o2)c1C#N | 4µM* | 0%
CCc1ccc(C(=O)c2cnc3ccc(C)cc3c2S(=O)(=O)c2ccc(OC)cc2)cc1 | -11% | -2%
N#Cc1c(NC(=O)CSc2ncnc3sccc23)oc(-c2ccco2)c1-c1ccco1 | 25µM* | -12%
Cc1ccsc1C(=O)Nc1ccccc1N1CCOCC1 | -12% | 0%
Cc1cc(-c2ccc(C)c(S(=O)(=O)N3CCN(c4cccc(C(F)(F)F)c4)CC3)c2)on1 | -5% | 2%
Cc1sc(NC(=O)c2cccs2)nc1-c1ccccc1 | 2% | -8%
COc1ccc(OC)c(NC(=O)c2cccc(S(=O)(=O)N(Cc3ccccc3)c3ccccc3OC)c2)c1 | ? | -1%
CCOC(=O)c1sc(N2C(=O)c3oc4ccc(F)cc4c(=O)c3C2c2ccc(O)cc2)nc1C (centres undefined) | 2% | -1%
Cc1nc(NCc2ccccc2)c2nc(-c3ccccc3)n(CCN3CCCCC3)c2n1 | -2% | -2%
O=C(N/N=C/c1cccc(F)c1)c1c(O)c2c([nH]c1=O)CCCC2 | 20µM* | -3%
CCc1cc2c(=O)c(-c3cnn(-c4ccccc4)c3)c(C)oc2cc1OCC(=O)Nc1ccc(F)c(F)c1 | 25µM* | -1%
SMILES | Cruzain noTriton | Cruzain inh Det
Cc1ccc2c(=O)cc(C(=O)Nc3cccc(Cl)c3C)oc2c1C | 4% | 0%
CCCc1nc2ccccc2n1CCOc1ccccc1 | 0% | -6%
Cc1cc(C)c(NC(=O)C(C)Sc2nc3ccc(N4C(=O)c5ccccc5C4=O)cc3s2)c(C)c1 (centres undefined) | 6.3µM* | 0%
O=C(CSc1nc2ccccc2s1)NNC(=O)Nc1ccc(Cl)c(Cl)c1 | ? | -8%
Cc1ccc(C)c(N2CCN(C(=O)NCc3noc4ccccc34)CC2)c1 | 4% | -9%
COc1cccc(CNC(=O)Cn2ncc3c(=O)oc4ccccc4c32)c1 | 3% | -2%
CC(/C=C1\SC(=S)N(CC(=O)N2CCN(c3ccccc3)CC2)C1=O)=C\c1ccccc1 | 10µM* | -6%
Cc1no[n+]([O-])c1COc1ccc(/C=C(\C#N)C(N)=O)cc1 | 5% | -6%
COC(=O)NC(c1ccc2c(c1)OCO2)C(C(=O)OC)C(=O)OC (centres undefined) | 0% | 2%
N[C@@H](Cc1ccccc1)c1nnc(SCc2ccccc2Cl)o1 | 18% | 4%
Cc1ccc(CN2CCSc3ccc(C(=O)NCCc4ccccc4)cc32)cc1 | -28% | -11%
Cc1cccc(Cn2c(=O)n(-c3ccccc3C)c(=O)c3c2c2cc(C)ccc2n3C)c1 | -12% | -3%
COc1ccc(C(=O)NCC(c2ccc(N(C)C)cc2)N2CCc3ccccc32)cc1 (centres undefined) | 13µM* | ?
O=c1[nH]c(SCc2ccc(F)cc2)nc2c1cnn2-c1ccc(F)cc1 | 16µM* | 2%
COc1ccc(C2/C=C\CC(NC(=O)OCC3c4ccccc4-c4ccccc43)CC(=O)N2Cc2ccccc2F)cc1 (centres undefined) | 13µM* | 1%
CC1CCC/C(=C(\C#N)c2nc(-c3cc4ccccc4oc3=O)cs2)C1 (centres undefined) | -15% | -7%
CCN(CC)c1ccc(/C=c2/sc3nnc(-c4ccccc4C)n3c2=O)cc1 | ? | -6%
COc1ccc(NC(=O)c2c(Nc3ccccc3)sc(C(=O)c3ccc(F)cc3)c2N)cc1 | 10µM* | -8%
Cc1cccc(NC(=O)Nc2nnc(N(C)Cc3ccccc3)s2)c1 | 5% | -8%
Cc1cccc(NC(=O)CN2C(=O)COc3ccc(S(=O)(=O)Nc4ccccc4)cc32)c1C | ? | 3%
CCCCC(=O)NCCc1c(Cc2ccccc2)[nH]c2ccccc12 | -2% | -7%
COc1ccc(NC(=O)c2c(NCc3ccc(C)o3)sc3c2CCC(C)C3)cc1 (centres undefined) | 0% | -13%
COc1cccc(/C=C2\SC(=O)N(CCC(=O)NNC(=O)c3ccccc3Cl)C2=O)c1 | ? | -5%
Cc1ccccc1C(=O)Nc1ccc2nc(SCC(=O)N3CCc4ccccc43)sc2c1 | 10µM* | -1%
CC(C)C(c1nnnn1Cc1cccs1)N1CCN(c2ccccc2)CC1 (centres undefined) | 0% | -3%
SMILES | Cruzain noTriton | Cruzain inh Det
C=CCn1c(SCC(=O)Nc2ccccc2OC)nnc1-c1ccco1 | -9% | 1%
O=S(=O)(c1ccccc1)N1CN2CN(C1)CN(S(=O)(=O)c1ccccc1)C2 | 5% | 3%
O=C(/C=C\c1ccc2c(c1)OCO2)Nc1c2c(nn1-c1ccc(Cl)cc1)CSC2 | 25µM* | -5%
C1CCN(c2nc(N3CCCCC3)nc(N3CCNCC3)n2)CC1 | 6% | 4%
Cc1cccc(OCCCC(=O)Nc2ccc(N3CCCCC3)cc2)c1C | 20µM* | 5%
COc1cccc2c(=O)cc(C)n(CC(=O)Nc3cccc(C)c3)c12 | -26% | -4%
CCOC(=O)c1c(NC(=O)C2c3ccccc3Oc3ccccc32)sc(C(C)=O)c1C | ? | -1%
CN(C)c1ccc(NC(=O)c2sc(SCC(=O)Nc3ccc(Br)cc3)nc2N)cc1 | 10µM* | 6%
O=C(Oc1oc(-c2ccco2)nc1C=Nc1ccccc1)c1ccoc1 | ? | 22µM*
